A selection: hits, their analogues and other compounds. The true share with any hit is near 6.3%.
Mdm2 MdmX PPI = human Mdm2/MdmX binding inhibition. inhibition, % at 8 µM. O15151+Q00987. 330,000 tested, 3% active. AID 485346. SaOS-2 split-luciferase Mdm2/MdmX complementation, luminescence;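 active = inhibition of at least 50% at 8 µM in the primary screen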
Target sequence (O15151 whole entry, looked up): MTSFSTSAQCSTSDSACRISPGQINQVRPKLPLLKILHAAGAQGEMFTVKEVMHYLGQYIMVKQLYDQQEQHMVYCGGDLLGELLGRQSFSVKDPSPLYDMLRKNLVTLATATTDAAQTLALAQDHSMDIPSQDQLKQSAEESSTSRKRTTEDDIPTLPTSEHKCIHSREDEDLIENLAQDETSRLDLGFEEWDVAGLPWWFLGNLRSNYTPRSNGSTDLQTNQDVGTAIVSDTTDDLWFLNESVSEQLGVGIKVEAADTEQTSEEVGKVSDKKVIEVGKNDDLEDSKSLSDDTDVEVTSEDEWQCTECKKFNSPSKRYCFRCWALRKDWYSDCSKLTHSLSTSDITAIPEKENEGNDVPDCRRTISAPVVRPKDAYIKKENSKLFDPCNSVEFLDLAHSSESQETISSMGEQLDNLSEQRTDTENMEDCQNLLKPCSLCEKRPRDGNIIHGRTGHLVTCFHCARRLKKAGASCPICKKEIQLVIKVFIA
Target sequence (Q00987 whole entry, looked up): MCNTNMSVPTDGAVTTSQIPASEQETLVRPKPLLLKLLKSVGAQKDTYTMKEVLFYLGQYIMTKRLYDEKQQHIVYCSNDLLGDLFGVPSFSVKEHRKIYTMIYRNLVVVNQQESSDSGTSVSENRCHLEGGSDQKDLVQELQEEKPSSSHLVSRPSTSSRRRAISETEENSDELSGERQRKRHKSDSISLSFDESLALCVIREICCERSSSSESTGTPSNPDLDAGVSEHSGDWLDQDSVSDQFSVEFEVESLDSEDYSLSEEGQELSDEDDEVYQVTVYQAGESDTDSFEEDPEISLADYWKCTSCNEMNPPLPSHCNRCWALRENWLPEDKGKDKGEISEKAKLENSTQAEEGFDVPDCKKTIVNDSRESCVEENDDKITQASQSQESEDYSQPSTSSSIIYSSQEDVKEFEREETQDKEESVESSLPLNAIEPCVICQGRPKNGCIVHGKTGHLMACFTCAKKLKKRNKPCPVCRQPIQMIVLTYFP
tim23-1 inh = inhibits growth of tim23-1 mutant yeast | S. cerevisiae tim23-1 growth, BacTiter-Glo luminescence, 24 h | inhibition, % at 20 µM | 330,000 tested, 1.3% active | AID 463212;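 active = growth inhibition of the mutant yeast at or above 50%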;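 also: temperature-sensitive mutant grown at 25 °C; plate controls were DMSO-treated mutant yeast for no effect and medium wells lacking yeast for full effect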
MPTP block = permeability transition pore inhibition. isolated mouse mitochondria, Ca2+ swelling absorbance, 30 min. inhibition, % at 10 µM. 360,000 tested, 1.4% active. AID 602449;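 active = inhibition of 50% or more, scaled per plate between neutral and stimulator controls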;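 also: 0% = DMSO wells given calcium and 100% = 1 mM EGTA wells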
TIM10 inh = inhibits growth of TIM10 yeast strain. inhibition, % at 10 µM. 330,000 tested, 1.4% active. S. cerevisiae TIM10 strain growth, BacTiter-Glo luminescence, 24 h;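 active = inhibition of 40% or more at the single tested concentration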;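 also: wild-type TIM10 isogenic control strain grown at permissive 25 °C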
tim10-1 inh = growth inhibitors of tim10-1 mutant yeast. S. cerevisiae tim10-1 ts strain growth, BacTiter-Glo, 24 h. inhibition, % at 20 µM. 330,000 tested, 2.2% active. AID 463190;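 active = inhibition of at least 40%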;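 also: mutant grown at 25 °C; 0% = DMSO wells with yeast and 100% = wells holding no yeast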
MPTP counter = Rhodamine 123 counter-screen of mitochondrial pore hits | 5,000 tested, 78% active | inhibition, % at 10 µM | AID 624504 | isolated mitochondria, membrane potential, Rhodamine 123 fluorescence | shares compounds with MPTP block; in the data active = inhibition above about 22%;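 also: 0% = DMSO vehicle and 100% = positive control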
MPTP abs DR = MPTP inhibition, dose response swelling confirmation. shares compounds with MPTP block. isolated mitochondria swelling, absorbance. IC50, µM. 780 tested, 58% active. AID 651561; in the data active = IC50 below about 20 µM
MPTP cs DR = active in counter-screen for permeability transition pore inhibitors. IC50, µM. AID 651564. isolated mitochondria counterscreen, fluorescence read-out. 780 tested, 49% active. shares compounds with MPTP block; in the data active = IC50 below about 80 µM
* marks the source's active call; other numbers are inactive results; i = inactive; . = not tested or not shown.

SMILES | Mdm2 MdmX PPI | tim23-1 inh | MPTP block | TIM10 inh | tim10-1 inh | MPTP counter | others
CCOC(=O)c1c(NC(=O)CSc2nnc(-c3cccnc3)o2)sc(C(C)=O)c1C | 1.6 | -1.7 | 74.9* | 15.6 | 12.5 | 6.8 | MPTP abs DR=i;MPTP cs DR=12.8*
CCCNC(=O)C1(C)CCCN(Cc2ccc(-c3ccccn3)cc2)C1 (configuration not stated) | . | . | 0.2 | . | . | .
CC(=O)c1c(C)[nH]c(C(=O)Nc2cccc(S(=O)(=O)N(C)c3ccccc3)c2)c1C | 39.1 | 5.2 | 68.4* | 20.8 | 8.7 | 78.5*
C=CCOC1COC2C(OCC=C)COC12 (configuration not stated) | . | . | 0.1 | . | . | .
N#C/C(=C(/O)c1cc2ccccc2o1)c1nc2ccccc2s1 | -18.6 | -0.3 | 97.6* | 17.4 | -30.1 | 77.6*
O=C(/C=C/c1cccs1)c1ccc(NC(=O)c2cccc(Br)c2)cc1 | -11.4 | -8.3 | 54.0* | -22.1 | 9.9 | 62.3*
C=CCNC(=S)N1N=C(c2ccco2)CC1c1ccco1 (configuration not stated) | . | . | -1.6 | . | . | .
O=C(O)Cc1ccc(N=Cc2c(O)ccc3ccccc23)cc1 | 13.7 | 33.7 | -1.8 | 20.1 | -9.1 | .
Cc1cccc(C(=O)O/N=C2\CCSc3ccc(C)cc32)c1 | -0.4 | 28.1 | 0.5 | 25.8 | 28.4 | .
O=C(Nc1nnc(-c2ccccc2)o1)c1nc2ccccc2s1 | 1.1 | 12.8 | 62.6* | 5.9 | 7.5 | 3.0 | MPTP abs DR=8.39*;MPTP cs DR=77.7*
Cc1cccc(C)c1NC(=O)c1csc([C@H]2C[C@H](O)[C@@H](CO)O2)n1 | . | . | -0.6 | . | . | .
COc1ccccc1NS(=O)(=O)c1cccc(NC(=O)Nc2ccccc2)c1 | 24.9 | -2.4 | 82.0* | 4.4 | -10.0 | 86.2*
Cc1cc(OCC(=O)OCC(=O)N(Cc2ccccc2)C(C)(C)C)ccc1Cl | . | . | -2.3 | . | . | .
CCNC(=S)Nc1ccc(Cl)c([N+](=O)[O-])c1 | -1.1 | 17.9 | 96.3* | -18.5 | 15.2 | 90.0*
Fc1ccc(CN2CCN3CCCC3C2C2CCCCC2)cc1F (configuration not stated) | 18.6 | 6.4 | 56.2* | -4.2 | 9.9 | -12.5 | MPTP abs DR=16.3*;MPTP cs DR=>80
S=C(NCc1ccc(Cl)cc1Cl)Nc1ccccc1 | 32.6 | 43.5 | 95.3* | 18.3 | -4.3 | 95.3*
COc1ccc(C(=O)Nc2nc3ccc4nc(C)sc4c3s2)cc1 | 16.9 | 1.3 | -1.8 | 2.9 | -17.8 | .
O=C(Nc1nnc(-c2ccco2)s1)C1CCCCC1 | -20.6 | -1.5 | -5.8 | -11.6 | 6.2 | .
Cc1cccc(N=C2NC(=O)S/C2=C\c2ccco2)c1 | 24.2 | 4.2 | 70.6* | 18.7 | 28.2 | 54.2*
CCC(c1nnnn1-c1ccc2c(c1)OCCO2)N1CCN(C/C=C/c2ccccc2)CC1 (configuration not stated) | . | . | 1.0 | . | . | .
NC(=O)c1[nH]cnc1N=NN(CCO)Cc1ccccc1 | . | . | -0.2 | . | . | .
CC(=O)c1ccc(N2CCN(S(=O)(=O)c3ccc4c(c3)CC(C)N4C(=O)C3CC3)CC2)cc1 (configuration not stated) | 14.5 | -9.2 | 96.9* | -14.1 | -1.1 | 107.9*
CCOC(=O)/C(C(=O)Nc1ccc(Br)cc1)=C1/NC(C)(C)Cc2ccccc21 | -7.8 | 32.7 | 100.9* | 5.7 | 17.8 | 89.0*
CC(=O)Nc1ccc(Oc2ccccc2)cc1 | 14.4 | 6.9 | 1.7 | 15.9 | 7.5 | .
Cc1nc2ccc(C(=O)N3c4ccccc4N=C(c4ccc5c(c4)OCO5)C3C(=O)NCc3ccccc3)cc2[nH]1 (configuration not stated) | . | . | 1.2 | . | . | .
SMILES | Mdm2 MdmX PPI | tim23-1 inh | MPTP block | TIM10 inh | tim10-1 inh | MPTP counter | others
O=C(NCC1CCCO1)Nc1cc(Cl)cc(Cl)c1 (configuration not stated) | 4.0 | -9.7 | 81.9* | 0.0 | 33.5 | 88.1*
O=C(Nc1ccccc1)Nc1ccc(F)c([N+](=O)[O-])c1 | 5.6 | -6.9 | 94.3* | 5.1 | 11.3 | 98.7*
CC(C)c1ccc(COc2ccc(C(=O)N3CCOCC3)cc2)cc1 | 0.5 | 11.1 | 67.4* | 13.7 | 16.8 | 49.0*
C=C(C)C1CC=C(C)/C(=N/NC(=O)CNc2ccc(C)cc2C)C1 (configuration not stated) | . | . | 0.8 | . | . | .
Cc1onc(-c2ccccc2)c1C(=O)OCC(=O)Nc1ccc(OC(F)(F)F)cc1 | 8.9 | 20.3 | 86.5* | 6.4 | 22.9 | 90.6*
CC1CCCN(C(=O)c2cccc(S(=O)(=O)NCc3ccccc3)c2)C1 (configuration not stated) | . | . | 0.1 | . | . | .
COc1cccc(C(C)(O)c2nc(-c3ccc(F)cc3OC)cs2)c1 (configuration not stated) | . | . | 1.9 | . | . | .

From PubChem
